Among the data in PubChem BioAssay (NCI) are growth values, retold here.

SMILES strings stand for the structures. This is part of a sample that, as a whole, favours compounds with a hit. Of some 83,000 tested, about 20% had one in any assay.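 Interpretation: 100, growth as untreated; towards 0, rising growth inhibition; 0, no net growth; 0 to -100, cell death. Compounds scoring below 10 were considered active.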 Values without a mark were called inactive. Activity calls are given as the source filed them.

Among the test systems are HCT-15 colon; HT29 colon; SNB-75 CNS; SNB-19 CNS; PC-3 prostate; SK-MEL-5 melanoma; UACC-62 melanoma; LOX IMVI melanoma; SK-MEL-28 melanoma; SK-MEL-2 melanoma; EKVX NSCLC; SN12C renal; UO-31 renal; TK-10 renal; A498 renal; CCRF-CEM leukemia; MOLT-4 leukemia; ACHN renal; CAKI-1 renal.
Holding throughout (experiment): NCI-60 one-dose screen, 48 h (100 = growth as untreated, 0 = no growth, -100 = all killed)
Holding throughout (details): 10 µM unless noted

As for `N=C1c2nc3n(c2C(=O)c2nc4n(c21)CCCCC4)CCCCC3`, the growth in the assay on HCT-15 colon is 109%; in the assay on HT29 colon, 106%; in the assay with SNB-75 CNS, 105%; in the assay with SNB-19 CNS it was 113%; in the assay on PC-3 prostate, 113%; in the assay on SK-MEL-5 melanoma, 88.7%. Besides, the growth with UACC-62 melanoma is 110%; in the assay on LOX IMVI melanoma, 92%; with SK-MEL-28 melanoma, 118%; in the assay on SK-MEL-2 melanoma, 118%; in the assay with EKVX NSCLC, 103%; in the assay with SN12C renal it was 106%. Besides, the growth with UO-31 renal was 83.6%; with TK-10 renal it was 142%; with A498 renal, 91.6%; with CCRF-CEM leukemia, 104%; in the assay with MOLT-4 leukemia, 93.7%.
Take `O=C1C(=O)/C(=C/c2ccccc2)CCCCCC/C1=C/c1ccccc1`: the growth is 32.2% with HCT-15 colon; -25.6% (active) in the assay with HT29 colon; 68% with SNB-75 CNS; 67.9% in the assay with SNB-19 CNS; 55.4% in the assay on PC-3 prostate; 88.2% with SK-MEL-5 melanoma. In addition, the growth is 79.6% with UACC-62 melanoma; -73.5% (active) in the assay on LOX IMVI melanoma; 94.9% in the assay on SK-MEL-28 melanoma; 105% in the assay on SK-MEL-2 melanoma; 30.9% in the assay with UO-31 renal; 115% in the assay with TK-10 renal. The growth in the assay with ACHN renal was 88.5%; with CAKI-1 renal, 82.1%; in the assay with A498 renal it was 78.6%; in the assay with CCRF-CEM leukemia, 4.29% (active); with MOLT-4 leukemia, 10.2%.
For the molecule `O=C1/C(=C/c2ccccc2O)C(=S)SN1Cc1ccco1`, the growth is 91.6% in the assay on HCT-15 colon; 87.6% with HT29 colon; 70.2% in the assay with SNB-75 CNS; 111% in the assay on SNB-19 CNS; 93.3% in the assay on PC-3 prostate; 95.8% in the assay on SK-MEL-5 melanoma. Further, the growth was 94.4% in the assay with UACC-62 melanoma; 34.7% with LOX IMVI melanoma; 92% in the assay with SK-MEL-28 melanoma; 81.4% with SK-MEL-2 melanoma; 93.8% in the assay on SN12C renal; 84.4% with UO-31 renal. Further, the growth was 98.8% in the assay with TK-10 renal; 106% in the assay on ACHN renal; 119% in the assay with CAKI-1 renal; 95.2% in the assay on A498 renal; 70.7% with CCRF-CEM leukemia; 99% with MOLT-4 leukemia.
Turning to `Oc1c(N=Nc2nn[nH]n2)ccc2ccccc12`, the growth with HCT-15 colon is 68.2%; with HT29 colon it was 81.8%; with SNB-75 CNS, 143%; in the assay on SNB-19 CNS, 92.6%; with PC-3 prostate it was 67.6%; with SK-MEL-5 melanoma, 38.4%. Besides, the growth in the assay on UACC-62 melanoma was 77%; in the assay with LOX IMVI melanoma it was 78%; in the assay on SK-MEL-28 melanoma it was 94.6%; in the assay with SK-MEL-2 melanoma, 107%; in the assay with SN12C renal, 84.3%; with UO-31 renal, 59.1%. For the same molecule, the growth is 132% with TK-10 renal; 86.8% in the assay with ACHN renal; 98.2% with CAKI-1 renal; 102% in the assay with A498 renal; 99.2% in the assay with MOLT-4 leukemia.
As to `Cn1c(N2N=C(c3ccc(Cl)cc3)CC2c2ccccc2)nc(-c2ccccc2)c(C#N)c1=O` (stereo unspecified), the growth in the assay with HCT-15 colon was 80%; with HT29 colon, 79.3%; with SNB-75 CNS, 91.4%; with SNB-19 CNS, 88.8%; with PC-3 prostate, 49.7%; in the assay with SK-MEL-5 melanoma, 54.7%. Besides, the growth was 58.9% in the assay on UACC-62 melanoma; 70.9% with LOX IMVI melanoma; 94.5% with SK-MEL-28 melanoma; 78.4% with SK-MEL-2 melanoma; 67.3% in the assay with SN12C renal; 60.5% in the assay with UO-31 renal. Further, the growth in the assay with TK-10 renal was 117%; with ACHN renal, 77.2%; with CAKI-1 renal, 63.7%; in the assay on A498 renal it was 79.6%.
Consider `COc1ccc(NC(=O)c2ccccc2-c2ccccc2)c(C(N)=O)c1`, for which the growth with HCT-15 colon is 32.8%; in the assay on HT29 colon it was 11.4%; in the assay on SNB-75 CNS it was -10.7% (active); with SNB-19 CNS, 39.8%; with PC-3 prostate, 32.8%; with SK-MEL-5 melanoma, 29.7%. Further, the growth with UACC-62 melanoma was 55.7%; in the assay with LOX IMVI melanoma, 36.9%; in the assay on SK-MEL-28 melanoma it was 59.7%; in the assay with SK-MEL-2 melanoma, 26.4%; in the assay with SN12C renal, 61.3%; in the assay on UO-31 renal, 40.1%. For the same molecule, the growth in the assay on TK-10 renal was 76.1%; in the assay on CAKI-1 renal it was 41.9%; with A498 renal it was 30.8%; in the assay with CCRF-CEM leukemia, 11.7%.
In the case of `Cc1ccc(-c2c3c(N)c4c(nc3nc3c2c(C)nn3-c2ccccc2)CCC4)cc1`, the growth in the assay with HCT-15 colon was 15%; in the assay on HT29 colon, 3.96% (active); with SNB-75 CNS, 105%; in the assay on SNB-19 CNS, 99.4%; in the assay with PC-3 prostate, 91.1%; in the assay on SK-MEL-5 melanoma it was 90.4%. Further, the growth is 99.8% in the assay on UACC-62 melanoma; -31% (active) in the assay with LOX IMVI melanoma; 70.2% with SK-MEL-28 melanoma; 88.6% in the assay with SK-MEL-2 melanoma; 94.1% with SN12C renal; 50.5% with UO-31 renal. Besides, the growth with TK-10 renal was 100%; in the assay on ACHN renal, 12%; in the assay on CAKI-1 renal, 99.2%; in the assay with A498 renal, 107%; in the assay with MOLT-4 leukemia, 60.9%.
Regarding `CCOc1cc(/C=C/C(=O)CC(=O)/C=C/c2ccc(OC(=O)CNCCN(CC)CC)c(OCC)c2)ccc1OC(=O)CNCCN(CC)CC`, the growth is -59.1% (active) with HCT-15 colon; -88% (active) with HT29 colon; -15.1% (active) in the assay on SNB-75 CNS; 11.4% with SNB-19 CNS; -18.5% (active) in the assay with PC-3 prostate; -90.1% (active) in the assay with SK-MEL-5 melanoma. The growth in the assay with UACC-62 melanoma was -70.9% (active); in the assay on LOX IMVI melanoma it was -82.3% (active); in the assay with SK-MEL-28 melanoma, -57.1% (active); with SK-MEL-2 melanoma, 4.43% (active); with EKVX NSCLC, -38.1% (active); in the assay on SN12C renal it was -9.33% (active). The growth in the assay on TK-10 renal is 7.64% (active); with ACHN renal it was -88.4% (active); in the assay on A498 renal, -26.8% (active); in the assay on CCRF-CEM leukemia, 4.21% (active); with MOLT-4 leukemia, -23.4% (active).
Regarding `O=C(N/N=C/c1cccc(O)c1O)c1ccccc1`, the growth is 22.7% with HCT-15 colon; 26.4% in the assay with HT29 colon; 41% with SNB-75 CNS; 35.7% in the assay on SNB-19 CNS; 28.9% in the assay with PC-3 prostate; 0.968% (active) in the assay with SK-MEL-5 melanoma. Besides, the growth was -9.23% (active) in the assay on UACC-62 melanoma; 7.69% (active) with LOX IMVI melanoma; 30.5% in the assay with SK-MEL-28 melanoma; 54.5% in the assay with SK-MEL-2 melanoma; 21.3% in the assay with SN12C renal; 4.38% (active) in the assay on UO-31 renal. The growth is 18.6% with TK-10 renal, 11.5% in the assay on ACHN renal, -20.5% (active) in the assay on CAKI-1 renal and 9.39% (active) in the assay on MOLT-4 leukemia.
